From PubChem
Sampled rows, rich in hits. Any-hit rate of the full collection: about 2.9%.
ADAM17 inh: inhibitors of human ADAM17 | 0.83% of 370,000 active | recombinant ADAM17, EDANS/DABCYL FRET peptide cleavage | inhibition, % at 6.95 µM;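 active means inhibition above the mean of compounds lying between control limits plus 3 SD, set per campaign, cut at about 8.5% in these data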;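 further: 0% = DMSO-only wells as the low control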
Target sequence (P78536 215-824 limits assumed): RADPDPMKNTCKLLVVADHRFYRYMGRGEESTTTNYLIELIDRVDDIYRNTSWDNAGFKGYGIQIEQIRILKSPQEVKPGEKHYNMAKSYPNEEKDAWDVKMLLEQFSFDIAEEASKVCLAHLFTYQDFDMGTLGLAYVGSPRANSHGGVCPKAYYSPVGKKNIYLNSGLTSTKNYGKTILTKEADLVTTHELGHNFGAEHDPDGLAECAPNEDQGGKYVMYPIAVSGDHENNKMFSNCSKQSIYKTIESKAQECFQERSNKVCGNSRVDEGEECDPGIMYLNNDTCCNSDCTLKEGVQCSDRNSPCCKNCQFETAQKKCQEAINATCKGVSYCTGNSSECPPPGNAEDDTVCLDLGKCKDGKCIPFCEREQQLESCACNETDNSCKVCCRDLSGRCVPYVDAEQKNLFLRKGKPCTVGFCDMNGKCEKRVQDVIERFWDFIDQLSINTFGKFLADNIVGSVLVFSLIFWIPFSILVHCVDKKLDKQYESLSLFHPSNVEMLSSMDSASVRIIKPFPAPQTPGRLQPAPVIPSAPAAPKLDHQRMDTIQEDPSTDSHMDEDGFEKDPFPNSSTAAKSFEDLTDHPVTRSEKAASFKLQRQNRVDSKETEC
ADAM10 inh: inhibitors of human ADAM10 | O14672 | AID 720582 | 0.62% of 370,000 active | recombinant ADAM10, EDANS/DABCYL FRET peptide cleavage, 3 h | inhibition, % at 7 µM;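 active means inhibition above a per-campaign cutoff equal to the mean of compounds falling between control-based bounds plus 3 SD, cut at about 20% in these data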;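 further: 0% = DMSO wells while the 100% control is not disclosed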
proKLK7 act: proKLK7 (human) activation, primary screen; AID 652039; activation, % at 7 µM; purified proKLK7, EDANS-DABCYL substrate fluorescence; 100% is mature enzyme control, 0% vehicle; 0.9% of 370,000 active; P49862;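 active means activation above the mean of all tested compounds plus 3 SD, computed per campaign excluding outliers beyond control limits, cut at about 13% in these data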
PLC-beta3 inh: inhibitors of human phospholipase C beta3; Purified PLC-beta3, fluorogenic substrate, fluorescence; inhibition, % at 12.2 µM; 0.18% of 370,000 active; AID 720704; in the data active means inhibition above about 11%;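 further: 0% = median of compound wells on plate and 100% = full blocker control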
PLCg1 inh: blocks human PLC-gamma1 enzyme activity. P19174. purified PLC-gamma1, fluorogenic substrate, fluorescence. inhibition, % at 12.2 µM. 0.84% of 370,000 active. AID 720700; in the data active means inhibition above about 9.5%
ADAM10 confirm: human ADAM10 inhibition, confirmation | shares compounds with ADAM10 inh | ADAM10 QFRET peptide cleavage, EDANS fluorescence | inhibition, % at 6.95 µM | 1% of 2,100 active | AID 743208;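 active means inhibition above about 20% chosen separately for each screening run, limit read from the data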;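 further: 0% = DMSO wells and 100% = marimastat wells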
ADAM17 counter: counter-screen for ADAM10 exosite inhibitors: inhibitors of human ADAM17. inhibition, % at 6.95 µM. shares compounds with ADAM10 inh. AID 743214. 0.5% of 2,100 active. ADAM17 QFRET peptide cleavage, EDANS fluorescence;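 active means mean triplicate inhibition above the solvent-only control wells' mean plus 3 SD, cut at about 12% in these data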;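 further: 0% = DMSO wells and 100% = marimastat wells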
ADAM10 counter: inhibits human ADAM10 in ADAM17 exosite counter-screen. shares compounds with ADAM17 inh. recombinant ADAM10, EDANS/DABCYL FRET peptide cleavage, 3 h. inhibition, % at 6.95 µM. 47% of 2,900 active. AID 743256;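 active means mean inhibition over the triplicate runs exceeds the activity threshold set in the earlier primary screen, cut at about 20% in these data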;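 further: 0% = DMSO wells and 100% = marimastat wells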
ADAM17 confirm: human ADAM17 inhibition, confirmation; shares compounds with ADAM17 inh; recombinant ADAM17, EDANS/DABCYL QFRET peptide cleavage; inhibition, % at 6.95 µM; 65% of 2,900 active;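 active means mean inhibition across replicates above the hit cutoff set in the primary screen, cut at about 8.5% in these data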;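 further: 0% = DMSO wells and 100% = marimastat wells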
Starred values were filed as active, the others as inactive; i = inactive; . = not tested or not shown.

SMILES	ADAM17 inh	ADAM10 inh	proKLK7 act	PLC-beta3 inh	PLCg1 inh	ADAM10 confirm	ADAM17 counter	ADAM10 counter	ADAM17 confirm
O=[N+]([O-])c1cccnc1N1CCC(c2cc(-c3cccc(C(F)(F)F)c3)n[nH]2)CC1	11*	20*	0	2	1	15	3	48*	19*
Cc1ccc(/C=C/C(=O)Nc2ccc(Oc3ccccc3)cc2)o1	13*	18	0	-22	-15	.	.	14	11*
CC(O)[C@H]1CNCCN1CC1(c2ccccc2)CC1 (stereo partly drawn)	11*	20*	0	10	5	2	0	-5	1
C=CC[C@H](CC(=O)N(CCO)Cc1ccccc1)C(=O)N[C@@H](COC(=O)[C@H](CC=C)CC(=O)OC(C)(C)C)Cc1c[nH]c2ccccc12	5	13	0	3	-3	.	.	.	.
CC(=O)C1(C(=O)NCc2ccccc2)CC(c2ccccn2)=NO1 (stereo not drawn)	-6	-21	0	-2	-2	.	.	.	.
COC(=O)CN1C(=S)N(c2ccc(F)cc2)C(=O)C1CC(=O)Nc1ccc(F)cc1 (stereo not drawn)	-4	1	0	-5	6	.	.	.	.
O=C1CC(N(CCc2ccccc2)C(=S)Nc2ccccc2)C(=O)N1c1ccc(Br)cc1 (stereo not drawn)	17*	35*	0	9	6	8	4	46*	22*
COc1ccc(CNC(=O)C(c2ccc(C)cc2)N(Cc2cccs2)C(=O)c2ccc3c(c2)OCCO3)cc1 (stereo not drawn)	5	26*	0	0	0	6	1	.	.
CC(CCc1ccc(O)cc1)NC(c1ccccc1)c1ccc(Cl)cc1 (stereo not drawn)	12*	28*	0	-1	2	6	2	29*	24*
Cc1ccc(C2c3c(n[nH]c3C)C(=O)N2c2ccccc2)cc1 (stereo not drawn)	0	4	-1	3	1	.	.	.	.
CCCC(=O)Nc1cc(-c2cn3cccnc3n2)ccc1OC	-103	-297	5	i	i	.	.	.	.
CC1CCN(c2ccc(C(=O)Nc3ccc4c(c3)OCO4)cc2[N+](=O)[O-])CC1	8.7*	20*	0	7	4	6	2	30*	16*
Cn1nc(C(C)(C)C)cc1C(=O)N1CCCCC1c1cc(C(=O)Nc2cccc3c2CCCC3)no1 (stereo not drawn)	12*	21*	0	1	0	7	2	18	9.2*
Cc1ccc(C(=O)C2CCN(CC(=O)N(C)C3CCCCC3)CC2)cc1	-4	2	0	-2	0	.	.	.	.
CS(=O)(=O)Nc1cccc(-c2ccc3nncn3c2)c1	-1	-18	1	-8	-7	.	.	.	.
CCOC(=O)c1cc2c(=O)n3cccc(C)c3nc2n(CCCOC)c1=NC(=O)c1cccnc1	i	i	9	-389	-331	.	.	.	.
Cc1ccc(NC(=O)Nn2cnnc2)cc1	-6	2	1	-7	2	.	.	.	.
O=C(Nc1ccc(Br)c(C(F)(F)F)c1)c1ccccc1	13*	35*	0	2	9	2	1	25*	15*
Nc1cccc(CCc2ccncc2)c1	0	21*	0	-4	3	0	0	.	.
Cc1nnc(NC(=O)c2ccc(C)c(S(=O)(=O)N3CCOCC3)c2)s1	-1	-3	0	1	2	.	.	.	.
